13 compounds from PubChem BioAssay (NCI) can be followed below.

Among the test systems are HCT-15 colon; HT29 colon; SNB-75 CNS; SNB-19 CNS; U251 CNS; PC-3 prostate; SK-MEL-5 melanoma; UACC-62 melanoma; LOX IMVI melanoma; SK-MEL-28 melanoma.
Common to all, as to assay: NCI-60 one-dose screen, 48 h (100 = growth as untreated, 0 = no growth, -100 = all killed)
Conditions in all cases: 10 µM unless noted

Compounds without any hit were thinned out: in the full panel of roughly 83,000, 20% have a hit.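 Values shown are percent growth following 48 h exposure of cells in 96-well plates to a single concentration of compound; below 10 was considered active.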 Values without a mark were called inactive. Calls of active or inactive are those of the source.

In the case of `Cc1ccc(NC(=O)N/N=C/c2c[nH]c3ccccc23)c(C)c1`, the growth in the assay with HCT-15 colon is 9.06% (active); in the assay with HT29 colon, -35.4% (active); in the assay on SNB-75 CNS, 14.5%; in the assay with SNB-19 CNS, 34.7%; in the assay on U251 CNS, 9.2% (active); in the assay on PC-3 prostate, 27.8%. Moreover, the growth is 5.42% (active) in the assay on SK-MEL-5 melanoma, 8.67% (active) in the assay on UACC-62 melanoma, -19% (active) in the assay with LOX IMVI melanoma and 47.8% with SK-MEL-28 melanoma.

Regarding `Cc1nc(N)ncc1-c1ccc2ncnc(N3CCc4cc(F)c(Cl)cc43)c2c1`, the growth with HCT-15 colon is 55.5%; in the assay with HT29 colon, 67.2%; with SNB-75 CNS it was 15.7%; in the assay on SNB-19 CNS it was 68.3%; in the assay with U251 CNS, 67%; in the assay on PC-3 prostate, 54.4%. In addition, the growth in the assay with SK-MEL-5 melanoma was 77.1%; in the assay on UACC-62 melanoma, 71.8%; in the assay with LOX IMVI melanoma, 60.9%; in the assay on SK-MEL-28 melanoma, 107%.

Take `Cc1cc(C(NC(=O)CCCCCNc2cccc3c2C(=O)N(C2CCC(=O)CC2=O)C3=O)c2cccc(N(C)C)c2)c(O)c2ncccc12` (stereo not given): the growth in the assay with HCT-15 colon was 8.01% (active); with HT29 colon, 28.6%; with SNB-75 CNS, 32.9%; in the assay on SNB-19 CNS, 10.1%; in the assay on U251 CNS, 17.6%; in the assay with PC-3 prostate, 7.35% (active). Moreover, the growth with SK-MEL-5 melanoma is -70.1% (active); in the assay with UACC-62 melanoma, -6.03% (active); with LOX IMVI melanoma, 0.535% (active); in the assay with SK-MEL-28 melanoma it was 10.7%.

For the compound `N#CC1=C(c2ccco2)Nc2c(c(-c3ccccc3)nn2-c2ccccc2)C12C(=O)Nc1ccc(Br)cc12` (stereo not given), the growth is 38.6% with HCT-15 colon; 49.5% with HT29 colon; -8.95% (active) in the assay with SNB-75 CNS; 60% in the assay with SNB-19 CNS; 1.85% (active) with U251 CNS; 24.1% in the assay with PC-3 prostate. Further, the growth in the assay on SK-MEL-5 melanoma is 59%; with UACC-62 melanoma it was 51.5%; in the assay with LOX IMVI melanoma, 21.3%; in the assay on SK-MEL-28 melanoma, 67.5%.

Take `COc1ccc(SC2c3cc(OC)ccc3Oc3nc(N)c(C#N)c(N)c32)cc1` (stereo not given): the growth in the assay with HCT-15 colon was 80.5%; with HT29 colon, 97.4%; in the assay with SNB-75 CNS it was 49.6%; with SNB-19 CNS, 71.7%; with U251 CNS, 65.3%; in the assay on PC-3 prostate, 42.4%. Besides, the growth is 60.4% with SK-MEL-5 melanoma, 65.5% in the assay with UACC-62 melanoma, 5.16% (active) in the assay with LOX IMVI melanoma and 111% in the assay with SK-MEL-28 melanoma.

Turning to `Cc1ccc2nc(NC(=O)Nc3cccc(Cl)c3)sc2c1`, the growth is 92% in the assay with HCT-15 colon; 104% in the assay with HT29 colon; 108% in the assay on SNB-75 CNS; 103% in the assay with SNB-19 CNS; 111% in the assay with U251 CNS; 92.4% with PC-3 prostate. Besides, the growth in the assay on SK-MEL-5 melanoma is 97.2%; in the assay with UACC-62 melanoma, 91.2%; in the assay on LOX IMVI melanoma, 88.1%; with SK-MEL-28 melanoma, 112%.

Take `O=C(CSc1nc2ccccc2c(=O)[nH]1)Nc1ccccc1C(=O)O`: the growth in the assay on HCT-15 colon was 86.6%; with HT29 colon it was 124%; with SNB-75 CNS, 139%; in the assay with SNB-19 CNS, 95.7%; in the assay with U251 CNS, 101%; in the assay with PC-3 prostate, 110%. For the same compound, the growth was 94.9% in the assay on SK-MEL-5 melanoma, 84.8% in the assay on UACC-62 melanoma, 84.8% with LOX IMVI melanoma and 93.7% with SK-MEL-28 melanoma.

Take `N#C/C(=C1/C(=O)Nc2ccccc21)c1nnc(NC(=O)c2ccc(-n3c(=O)[nH]c4ccccc4c3=O)cc2)s1`: the growth is 14.8% in the assay on HCT-15 colon; 26.9% in the assay with HT29 colon; 79.5% in the assay on SNB-75 CNS; 51.1% in the assay with SNB-19 CNS; 37.5% in the assay on U251 CNS; 31.8% in the assay with PC-3 prostate. Moreover, the growth in the assay with SK-MEL-5 melanoma was 10.3%; in the assay with UACC-62 melanoma, 42%; in the assay with LOX IMVI melanoma, 0.591% (active); with SK-MEL-28 melanoma it was 34.4%.

With `COc1ccc(N=Nc2c(N)nn3c(N)c(C#N)c(-c4ccc(C)cc4)nc23)cc1`, the growth in the assay on HCT-15 colon was 47.8%; with HT29 colon, 66.1%; with SNB-75 CNS, 22.9%; in the assay with SNB-19 CNS it was 89.5%; in the assay on U251 CNS it was 74.4%; in the assay with PC-3 prostate it was 36.8%. For the same compound, the growth with SK-MEL-5 melanoma was 55.4%; in the assay on UACC-62 melanoma it was 78.5%; in the assay with LOX IMVI melanoma, 50.1%; in the assay with SK-MEL-28 melanoma, 91.1%.

Consider `COc1ccc2c(c1)C(=O)N(C)C2C1c2c(cc3c(c2OC)OCO3)CCN1C` (stereo not given), for which the growth in the assay on HCT-15 colon was 22.5%; in the assay with HT29 colon, 33.2%; with SNB-75 CNS it was 37.3%; in the assay on SNB-19 CNS, 49.1%; with U251 CNS, 42.7%; in the assay with PC-3 prostate, 46.9%. Also, the growth in the assay on SK-MEL-5 melanoma was 24.9%; with UACC-62 melanoma it was 26.8%; in the assay with LOX IMVI melanoma, 46.7%; in the assay on SK-MEL-28 melanoma it was 55.9%.

For the compound `Nc1nnc(-c2cncc(Br)c2)c(-c2c[nH]c3ccc(Br)cc23)n1`, the growth in the assay with HCT-15 colon was 37.1%; in the assay with HT29 colon, 35.6%; in the assay with SNB-75 CNS, 50.5%; with SNB-19 CNS, 59.5%; with U251 CNS, 63%; in the assay on PC-3 prostate, 56%. In addition, the growth in the assay on SK-MEL-5 melanoma was 31.1%; in the assay on UACC-62 melanoma it was 55.2%; in the assay on LOX IMVI melanoma, 43.1%; with SK-MEL-28 melanoma it was 67.5%.

As for `COc1ccc(Nc2nnc(-c3c[nH]c4ccccc34)o2)cc1`, the growth in the assay with HCT-15 colon is 69%; in the assay with HT29 colon it was 106%; in the assay on SNB-75 CNS, 78.8%; with SNB-19 CNS it was 95.2%; with U251 CNS, 97.6%; in the assay on PC-3 prostate, 78.6%. In addition, the growth is 90.6% with SK-MEL-5 melanoma, 82.2% with UACC-62 melanoma, 71.6% with LOX IMVI melanoma and 107% in the assay with SK-MEL-28 melanoma.

For the compound `COc1cc(C2CC(c3ccc(S(=O)(=O)NCCNc4nc(N(C)C)nc(N5CCOCC5)n4)cc3)=Nc3c(N)nc(N)nc3N2)cc(OC)c1OC` (stereo not given), the growth with HCT-15 colon was 93.8%; in the assay with HT29 colon, 99.8%; in the assay with SNB-75 CNS it was 102%; in the assay with SNB-19 CNS, 96.2%; in the assay on U251 CNS it was 97.5%; with PC-3 prostate it was 96.3%. Further, the growth in the assay with SK-MEL-5 melanoma is 91.4%; in the assay with UACC-62 melanoma, 93.7%; in the assay with LOX IMVI melanoma, 94.3%; in the assay with SK-MEL-28 melanoma, 100%.
